Hits are enriched below; roughly 5.9% of the tested compounds scored in any of these assays.
KB-V1 MDR tox = qHTS assay for MDR1-selective chemotherapeutics: Primary screen using the drug-selected MDR subline cells KB-V1. AID 1347076, 2019. 400,000 compounds, 3.4% hits. Potency, µM (series often up to 46.1 µM), actives largely listed as cytotoxic. KB-V1 MDR cells viability, CellTiter-Glo, 72 h; also: % is scaled to controls: 0 for no effect and ±100 for the full control effect; nearly all actives have a fitted effect of over 60% in size
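qHTS viability screen in drug-selected KB-V1 MDR cells: 72 h compound treatment at 37 degrees C, ATP luminescence end point.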
HepG2 tox = qHTS for Inhibitors of TGF-b: Cytotox Counterscreen. HepG2 CAGA-GFP viability, ATP luminescence, 18 h. Potency, µM (doses to about 46.1 µM), for inactives: at the highest dose activity change, negative = cytotoxicity, usual class: cytotoxic. 410,000 compounds, 0.76% hits. AID 588856, 2011
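CellTiter-Glo luminescence gave cytotoxicity after 18 hours at 37 degrees C. The cells were HepG2 CAGA-GFP in 1% FBS DMEM, stimulated with 500 pg/mL TGF-beta after compound addition. %Activity was normalised to no-cell wells (complete cell-killing) and DMSO (no toxicity), and curves were fitted and classified.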
S2 tox = Viability Counterscreen for Primary qHTS for Inhibitors of ATXN expression. S2 cells (HEK-293 line with an ATXN2-luciferase reporter) viability, CellTiter-Fluor protease fluorescence, 24 h. Potency, µM (doses to about 56.7 µM), most hits filed as cytotoxic. 400,000 compounds, 0.49% hits. AID 651635, 2014; also: nearly all actives have a fitted effect of over 40% in size
TGFb SMAD3 inh = qHTS for Inhibitors of TGF-b. HepG2 CAGA-GFP TGF-b/SMAD3 reporter, GFP fluorescence, 18 h; TGF-beta stimulated, 500 pg/mL final. Potency, µM (top dose mostly 46.1 µM), inactives show at the top dose activity, negative = inhibition, actives largely listed as inhibitors. 410,000 compounds, 1.2% hits; also: % is scaled to controls: 0 for no effect and ±100 for the full control effect; nearly all actives have a fitted effect of over 65% in size
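Smad-responsive CAGA-GFP expression was quantified in HEPG2 cells exposed to compounds and 500 pg/mL final TGF-beta for 18 h at 37 degrees C; unstimulated wells defined full inhibition.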
ATXN2 expr inh = Primary qHTS for Inhibitors of ATXN expression. HEK-293 ATXN2-luciferase reporter, luminescence, 24 h. Potency, µM (series often up to 57 µM), for inactives: at the top dose activity change, negative = inhibition, hits mostly inhibitors. 360,000 compounds, 0.72% hits; also: % is scaled to controls: 0 for no effect and ±100 for the full control effect; nearly all actives have a fitted effect of over 55% in size
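ATXN2-luciferase reporter cells (luciferase flanked by upstream and downstream ATXN2 gene portions) were treated 24 h at 37 °C with compounds at up to 57 uM. SteadyGlo luminescence gave expression; GF-AFC fluorescence gave viability.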
KB-3-1 tox = qHTS assay for MDR1-selective chemotherapeutics: Primary screen using the parental adenocarcinoma cell KB-3-1; AID 1347075, 2019; KB-3-1 viability, CellTiter-Glo ATP luminescence, 72 h; 400,000 compounds, 1.4% hits; Potency, µM (titrated, usually from 46.1 µM), most hits filed as cytotoxic; also: % is scaled to controls: 0 for no effect and ±100 for the full control effect; nearly all actives have a fitted effect of over 60% in size
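72 h, 37 °C compound treatment of KB-3-1 parental cells; CellTiter-Glo added, 10 min, luminescence read. Data corrected against DMSO-only plates and normalized before curve fitting.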
An asterisk follows results filed as active; i = inactive; ? = inconclusive; / = no result shown; ! = not confirmed by another sample; [ ] = dose if it differs, or a comment. Calls follow the shape of the dose curve; as a rule, active = well fitted curve in the direction sought with a large enough effect; inconclusive = small, poorly fitted or top-dose-only effect, or another doubt; inactive = no such curve, though single readings can be large; an effect the other way counts as inactive or inconclusive. Potency is read from the fitted curve at half-maximal effect.

SMILES	KB-V1 MDR tox	HepG2 tox	S2 tox	TGFb SMAD3 inh	ATXN2 expr inh	KB-3-1 tox
COc1ccc(NC(=O)c2ccc([N+](=O)[O-])o2)cc1	?	-68%	i	11µM*	4%	8.2µM*
Cc1ccc(-n2ncc(C(=O)NC3CCN(Cc4ccccc4)CC3)c2C2CCN(C(=O)OC(C)(C)C)CC2)cc1C	i	-80%	/	?	/	i
COc1ccccc1NC(=O)C12CC3CC(C1)CC(c1ccc(C)cc1)(C3)C2	16µM*	-1%	i	-4%	4%	i
Cc1c(CCNC(=O)c2ccc(C(C)(C)C)cc2)sc2nc(-c3ccc(F)cc3)nn12	/	4%	/	0%	/	/
O=C(c1ccc(N2CCC(NCCCn3ncc4ccccc43)CC2)cc1)N1CCc2ccccc2C1	/	/	i	/	/	/
COc1ccc(CN2CCc3cc(OC)c(OC)cc3C2)cc1O	16µM*	-2%	i	16%	-3%	?
Cc1ccc2c(=O)cc(C(=O)Nc3cccc(C(F)(F)F)c3)oc2c1C	i	-4%	i	0%	7%	i
CCOC(=O)C1=CCN(S(=O)(=O)c2ccc(C)cc2)C1c1ccccc1 (stereo not drawn)	i	-29%	?	7%	-20%	i
CCC1CN(C(=O)Nc2cccc3c2CCCC3)c2cc(Cl)ccc2O1 (stereo not drawn)	/	-27%	/	?	/	/
CCCCN(C)C(=O)c1oc2ccc(S(=O)(=O)N3CCCCCC3)cc2c1C	2.6µM*	-47%	i	?	?	i
CC(C)(C)n1nnnc1C(c1cccs1)N(Cc1cccnc1)Cc1ccccc1Cl (stereo not drawn)	?	-32%	?	18µM*	?	?
Cc1ccccc1-c1nnc(NC(=O)Nc2ccc3ccccc3c2)s1	i	/	/	/	/	?
O=Cc1c(Sc2ccccc2)nc2ccccn2c1=O	?	-4%	i	14%	24%	15µM*
CC(C)(C)c1ccc(C(=O)Nc2nnc(SCC(=O)NCC3CCCO3)s2)cc1 (stereo not drawn)	i	-7%	i	-3%	16µM*	i
O=Cc1ccccc1C=O	/	/	i	/	9%	/
O=C(NCCn1cc(SCc2ccc(F)cc2)c2ccccc21)c1cccs1	?	-22%	?	11µM*	?	?
Cc1cc(C(=O)c2ccc(C(C)(C)C)cc2)c(NC(=O)CCl)s1	?	-102%	?	16µM*	?	?
Cc1cc(CNC(=O)CCN2Cc3cc(Cl)ccc3OC(C)C2)nn1C (stereo not drawn)	/	/	i	/	/	/
CCCS(=O)(=O)NCc1c(C)ncc2c1CCN(C(=O)/C=C/c1ccc(F)cc1F)C2	/	/	i	/	/	/
CC(C)Oc1ccc(C(=O)Nc2cc(S(=O)(=O)N3CCOCC3)ccc2N2CCOCC2)cc1	16µM*	-16%	i	8%	-17%	?
COc1ccc(NC(=O)Cn2cc(S(=O)(=O)N3CCN(c4ccccc4F)CC3)c3ccccc3c2=O)cc1Cl	/	6%	/	5%	/	/
CCn1cc(/C=N/NC(=O)c2cc3c(ccc4ccccc43)o2)c2ccccc21	18µM*	8%	i	0%	-16%	?
CCC(=O)NC(c1ccco1)c1cc(Br)c2cccnc2c1O (stereo not drawn)	i	-18%	?	4µM*	5µM*	i
CCc1ccc(S(=O)(=O)Nc2cccc(-c3ccc(N4CCCCC4)nn3)c2)s1	i	-17%	?	-26%	0%	i
COC(=O)c1sc(N2C(=O)c3oc4ccccc4c(=O)c3C2c2cccs2)nc1C (stereo not drawn)	?	-26%	i	-2%	-18%	18µM*
SMILES	KB-V1 MDR tox	HepG2 tox	S2 tox	TGFb SMAD3 inh	ATXN2 expr inh	KB-3-1 tox
CCc1nc2ccc(C(=O)Nc3cc(-c4ccccc4)ccc3OC)cn2c1N(CC)CCN(C)C	?	14µM*	/	?	?	?
CC(C)(C)OC(=O)N1CCC(c2c(C(=O)N3CCN(c4ccccn4)CC3)cnn2-c2ccccc2Cl)CC1	i	-24%	/	?	/	i
CCN(CC)c1ccc2c(-c3ccc(S(=O)(=O)O)cc3S(=O)(=O)[O-])c3ccc(=[N+](CC)CC)cc-3oc2c1	?	-25%	13µM*	32%	?	?
CCOc1ccc(NC(=O)Cn2c(=O)n(Cc3nc(-c4ccccc4)no3)c(=O)c3ccccc32)cc1	i	16%	/	?	/	i
CCOC(=O)c1c(NC(N)=O)sc(C)c1C	?	2%	i	-1%	7%	i
O=C(N/N=C/c1cc(O)ccc1Br)c1cccnc1	i	-49%	?	-27%	2.8µM*	21µM*
COc1ccc(/C=C2\Oc3cc(OC(=O)N4CCOCC4)ccc3C2=O)cc1	i	9%	i	9%	/	i
CCOC(=O)c1cc(-c2ccccc2)n(CCCC(=O)Nc2cccc(Cl)c2C)c1C	i	-56%	/	11µM*	/	i
Cc1c(C(N)=O)c(N)c(C(=O)c2ccccc2)n1-c1ccccc1	21µM*	3%	i	?	5%	i
C[C@H]1[C@@H](O)[C@@H](C)\C=C/C=C\C=C/C=C\C=C/C=C\C=C/[C@@H](O[C@H]2O[C@@H](C)[C@@H](O)[C@@H](N)[C@@H]2O)C[C@@H]2O[C@](O)(C[C@@H](O)C[C@@H](O)[C@@H](O)CC[C@@H](O)C[C@@H](O)CC(=O)O[C@H]1C)C[C@@H](O)[C@H]2C(=O)O (stereo in doubt)	/	/	i	/	/	/
O=C(Nc1ncc2c(n1)CC(c1ccccc1)CC2=O)c1ccco1 (stereo not drawn)	i	1%	i	-2%	8%	i
Cc1cccc(N2CCN(S(=O)(=O)c3ccc4c(c3)CCC(=O)N4)CC2C)c1 (stereo not drawn)	15µM*	-35%	i	-13%	-1%	i
O=C(Nc1ccc(Br)c(C(F)(F)F)c1)c1ccccc1	16µM*	-49%	i	?	-6%	i
CCc1ccc(/C=C2\SC(=S)N(CCCC(=O)NCCCN3CCOCC3)C2=O)cc1	i	-41%	10µM*	-16%	/	i
Cc1sc(-n2cccc2)c(C(C)NC(=O)Nc2cccc(C(F)(F)F)c2)c1C (stereo not drawn)	/	-37%	/	/	/	/

Source: PubChem (National Center for Advancing Translational Sciences (NCATS))
